According to PubChem BioAssay AID1117319 (Southern Research Institute, 2015):
Hit rate of the full screen: of about 260,000 compounds, about 1,500 (0.58%) were called active. Not shown: some 5% with an inconclusive outcome.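 Rule for the calls: active = inhibition above a set limit at one or more doses, reproduced on every date tested; inconclusive = results disagree between test dates, or hit never tested in dose response; inactive = the rest.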 Not all results are given here. Results with a measured potency or affinity are listed apart.

target: Virion infectivity factor (Human immunodeficiency virus type 1 group M subtype B (isolate BH10)) + Virion infectivity factor (Human immunodeficiency virus type 1 group M subtype B (isolate BRU/LAI)) + Virion infectivity factor (Human immunodeficiency virus type 1 group M subtype B (isolate PCV12)) + Virion infectivity factor (Human immunodeficiency virus type 1 group M subtype B (isolate HXB2)) + DNA dC->dU-editing enzyme APOBEC-3G (Homo sapiens) (UniProt P69720+P69721+P69722+P69723+Q9HC16); experiment: HIV-1 Vif–A3G interaction blockers – biochemical, TR-FRET, GST-Vif 1-94, biotin-A3G peptide, dose response retest, primary screen (AID 1117319); settings: TR-FRET GST-Vif / biotin-A3G peptide binding; hits give high values;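 note: Vif residues 1-94 fused to GST binding biotinylated APOBEC3G peptide 110-148; 0% = full assay without inhibitor and 100% = GST in place of GST-Vif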

inhibition, inactive:
CCOC(=O)c1coc(C(=O)OCC)c1C(=O)OCC -10.9%
COc1ccc(-c2csc(NC3=NCCCCC3)n2)cc1 -3.94%
O=C1NC(=S)N/C1=C\c1cccc([N+](=O)[O-])c1 0.47%
O=C1NC(=S)N/C1=C/c1cc([N+](=O)[O-])ccc1O 0.15%
O=C(/C=C\Nc1ccccn1)c1ccccc1 1.92%
O=C(/C=C\Nc1ccc2c(c1)OCO2)c1ccccn1 -6.96%
O=C(NCc1cccnc1)c1cc2nc(-c3cccs3)cc(C(F)(F)Cl)n2n1 -9.65%
CCOc1ccc(NCc2nc3ccccc3n2CCOc2ccccc2)cc1 11.4%
Cn1c(CNc2ccccc2O)nc2ccccc21 17.5%
CCCn1c(CNc2ccc(Br)cc2)nc2ccccc21 -3.54%
COc1ccc(NCc2nc3ccccc3n2CCOc2ccc(C)cc2)cc1 8.44%
CCOC(=O)n1c(=O)oc2cc(S(=O)(=O)N3CCOCC3)ccc21 9.96%
COc1ccc(Cc2nnc(SCC(=O)NCc3ccco3)o2)cc1 3.47%
COc1cc(-c2nnc(-c3cccs3)o2)cc(OC)c1OC 2.65%
COc1ccc(-c2nnc(-c3cccs3)o2)cc1OC 25.2%
Cc1ccc(C(=O)N[C@H](C(=O)OCC(=O)c2ccc[nH]2)C(C)C)cc1 -7.75%
O=C1NC(=S)NC1=Cc1ccc(O)cc1 4.35%
O=C1NC(=S)NC1=Cc1ccccc1O -3.79%
Cc1ccc2c(c1)/C(=C/c1ccco1)C(=O)N2 6.3%
O=C1C(=Cc2ccco2)C(=O)c2ccccc21 -3.58%
Cc1ccc(/C(O)=C2/C(=O)C(=O)N(c3ccccn3)C2c2cccc([N+](=O)[O-])c2)cc1 (configuration not stated) 1.22%
O=C(Nn1cnnc1)c1ccc(Cl)c([N+](=O)[O-])c1 -7.17%
CCN(CC)C(=O)[C@H]1C[C@H](CC(=O)NCc2ccco2)C(=O)N2CCc3c([nH]c4cc(-c5ccco5)ccc34)[C@]12C -1.87%
O=C(O)CCCNC(=O)c1cncc(Br)c1 -4.15%
COc1cc(-c2nnc3n2CCCCC3)cc(OC)c1OC -1.21%
Cc1ccc(NC(=O)C(NC2CCCC2)c2ccccc2)cc1Cl (configuration not stated) 21.3%
O=C1NN(c2ccccc2)C(=O)/C1=C/c1ccc(Sc2ccc(Cl)cc2)o1 -5.35%
C=CCN1C(=O)S/C(=C/c2ccc(Sc3nc4ccccc4[nH]3)o2)C1=O -2.89%
N#C/C(=C\c1ccc(Sc2nc3ccccc3[nH]2)o1)c1ccccc1 4.57%
N#C/C(=C/c1ccc(Sc2nc3ccccc3[nH]2)o1)c1cccc(F)c1 25.4%
CC(C)N=C1NN=C(c2cccs2)C(CC(=O)O)S1 (configuration not stated) 1.51%
CCOc1ncccc1C(=O)OCC(=O)Nc1c(C)cc(C)cc1C 2.59%
Nc1c(C(=O)Nc2ccccc2)sc2nc3c(c(-c4ccco4)c12)CCCC3 -0.46%
Nc1c(C(=O)Nc2ccccc2)sc2nc3c(c(-c4ccco4)c12)CCC3 13.2%
COc1cc(/C=C2\CC/C(=C\c3cc(OC)c(OC)c(OC)c3)C2=O)cc(OC)c1OC 2.04%
COc1cc(/C=C2\CCC/C(=C\c3ccc(O)c(OC)c3)C2=O)ccc1O 3.35%
COc1cc(/C=C2/CC/C(=C/c3ccc(O)c(OC)c3)C2=O)ccc1O 32.3%
COc1ccc(/C=C2\CC/C(=C\c3ccc(OC)c(OC)c3)C2=O)cc1OC -3.91%
Cc1cc(C)cc(OCc2ccc(C(=O)O)o2)c1 9.08%
FC(F)(F)c1ccc(N=Cc2sc(N3CCOCC3)nc2-c2ccccc2)cc1 12.3%
COc1ccc(NC(=O)CN(C)C(=O)c2sc3ccccc3c2Cl)cc1 1.23%
CS(=O)(=O)N(Cc1ccccc1)c1ccc(C(=O)NCc2ccccc2)cc1 25%
C/C(=N\Nc1ccc(S(N)(=O)=O)cc1[N+](=O)[O-])c1ccco1 -3.09%
O=C1OC(c2ccc(Cl)cc2)=C/C1=C/c1cccnc1 1.36%
COC(=O)C1=C(C)NC(C)=C(C(=O)OC)C1c1ccc(NC(C)=O)cc1 -1.45%
Cc1ccc(NC(=O)c2ccc(Cl)nc2)cc1 16.1%
O=C(Nc1ccc(Cl)c(Cl)c1)c1ccc(Cl)c(Cl)c1 22.2%
Cc1ccnc(NC(=O)c2cccc(S(=O)(=O)NCc3ccccc3)c2)c1 -2.28%
COc1cccc(-n2nnc3c(=O)n(Cc4ccc(Br)cc4)cnc32)c1 -0.95%
O=C(OCC(=O)c1cccs1)c1ccc(NC(=O)c2ccco2)cc1 13.8%
CCCC[N+](C)(C)CCC(=O)NC(C)(C)CS(=O)(=O)[O-] 17.8%
CC1(NC(=O)CC[N+](C)(C)CCO)CS(=O)(=O)CC1S(=O)(=O)[O-] (configuration not stated) 11.7%
CC(=O)Nc1ccc(/C(C)=N/NS(=O)(=O)c2ccccc2)cc1 -13.2%
Cc1ccc(CN2CCSc3ccc(C(=O)NCc4ccco4)cc32)cc1 -7.52%
O=C1NC(=S)SC1=C1CCCCCC1 16.7%
CN1C(=O)C(=C2CCCCCC2)SC1=S 4.5%
O=C(Cn1ncc2c(=O)oc3ccccc3c21)NCCc1ccsc1 -2.92%
COC(=O)[C@@]1(C)[C@H]2C(=O)N(Cc3ccccc3)C(=O)[C@H]2[C@H]2CN(C)C(=NC3CCCCC3)N21 -5.32%
COCCn1c(SCC(=O)Nc2sccc2C(N)=O)nnc1-c1ccncc1 -0.42%
O=C(O)c1cnn2c(C(F)(F)F)cc(-c3ccco3)nc12 23%
CCOC(=O)c1cnn2c(C(F)(F)F)cc(-c3ccco3)nc12 17%
CC(=O)c1cn(N(C)c2ncc(C(F)(F)F)cc2Cl)c(=O)[nH]c1=O -1.96%
CCOc1ccccc1C(=O)NCC(=O)NNC(=O)c1cccc(S(=O)(=O)Nc2ccc(OC)cc2)c1 -2.98%
CC(C)C(=O)Nc1cccc(C(=O)N2CCCCC2C)c1 (configuration not stated) 12.2%
O=C(Nc1ccccc1)N1CCCC2CCCCC21 (configuration not stated) 7.94%
CCC(C)N1CCN(S(=O)(=O)c2ccc(NC(C)=O)cc2)CC1 (configuration not stated) -5.24%
Cn1c(=O)c2c(nc(CN3CCN(C(=O)c4ccco4)CC3)n2Cc2ccc(Cl)cc2)n(C)c1=O -6.63%
O=C(COc1ccccc1)N1CCN(S(=O)(=O)c2ccc(Cl)cc2)CC1 11.7%
COc1ccc(OCC(=O)N2CCN(S(=O)(=O)c3ccc(Cl)cc3)CC2)cc1 0.42%
Cn1c(N)c(C(=O)COC(=O)Cc2ccc(Cl)cc2)c(=O)n(C)c1=O 0.17%
CCS(=O)(=O)c1ccc2c(c1)N(S(C)(=O)=O)CC(C(=O)NN)O2 (configuration not stated) -7.03%
Cc1ccc2nc(SCC(=O)N3CCN(c4ccccc4)CC3)[nH]c2c1 -0.39%
O=C(CCN1C(=O)c2cccc([N+](=O)[O-])c2C1=O)Nc1nccs1 -4.6%
O=[N+]([O-])c1ccc(N2CCN(c3ccccc3O)CC2)c(Cl)c1 -0.29%
NC(=O)C1CCN(c2ccc([N+](=O)[O-])cc2Cl)CC1 12.1%
N#Cc1csc(CCNC(=O)c2ccccc2)n1 -7.18%
Nn1c(SCc2ccccc2)nnc1-c1ccco1 2.72%
c1ccc(CSc2n[nH]c(-c3ccco3)n2)cc1 28.1%
CSc1ccc(-c2ccco2)nn1 11.8%
Clc1ccccc1CSc1ncccn1 -2.52%
Nc1cc(N)nc(SCc2ccccc2Cl)n1 0.21%
CSc1nnc(-c2ccco2)n1-c1ccccc1 5.76%
CCC(C)[C@H]1CNC(=S)N1CCC12CC3CC(CC(C3)C1)C2 (some centres not stated) 28.7%
Cc1ccc(N(CC(=O)NCc2ccc3c(c2)OCO3)S(=O)(=O)c2c(C)noc2C)cc1 1.33%
CCc1ccc(-c2nc(CS(=O)CC(=O)NCCN3CCCCCC3)c(C)o2)cc1 (configuration not stated) -8.11%
CC1CN(C(c2cccs2)c2sc3ncnn3c2O)CC(C)O1 (configuration not stated) -3.12%
O=S(=O)(/N=C(/Nc1cccc2ccccc12)c1ccccc1)c1ccc(Br)cc1 3.03%
CCOC(=O)N1CCC(N2CCN(S(=O)(=O)c3ccc(C)cc3)CC2)CC1 3.57%
CCCCC(=O)Nc1ccc(Br)cn1 -2.24%
CCCCCCC(=O)Nc1ccc(Br)cn1 22.8%
C/C(=N/NC(=O)c1ccccc1)c1ccc(NC(=O)C(F)(F)F)cc1 1.31%
Cc1ccc(OCC(O)CNCc2ccc(F)cc2)cc1 (configuration not stated) 4.08%
O=C(Nc1ccc(CN2CCCCC2)cc1)c1cccc(F)c1 -2.63%
COc1ccc(C(=O)CSc2nc3ccccc3n2CC(=O)c2ccccc2)cc1 2.41%
O=C(CSc1nc2ccccc2n1CCc1ccccc1)NC1CC1 16.5%
CC(=O)Nc1ccc(NC(=O)[C@@H](NC(=O)c2ccccc2F)C(C)C)cc1 2.31%
CCC(C)[C@H](NC(=O)Nc1ccccc1F)C(=O)OC (some centres not stated) 85.4%
